From PubChem
Rows were chosen to be rich in hits. Some 12% of all compounds tested hit in one or more screens of this group.
JMJD2A Tudor: qHTS Assay for Inhibitors of JMJD2A-Tudor Domain | Lysine-specific demethylase 4A (Homo sapiens), O75164 | AlphaScreen JMJD2A-Tudor / H3K4me3 peptide binding | Potency, µM (series often up to 114 µM), actives largely listed as inhibitors | hit rate 4.4% among 390,000 | AID 504339, 2011; note: nearly all actives have a fitted effect of over 50% in size
PI5P4Ka inh: qHTS for Inhibitors of phosphatidylinositol 5-phosphate 4-kinase (PI5P4K); Phosphatidylinositol 5-phosphate 4-kinase type-2 alpha (Homo sapiens), P48426; hit rate 1.2% among 330,000; max response, %; PI5P4Kalpha enzyme, ADP-Glo luminescence, 60 min; stronger effect = lower value; active = max response of -50% or lower; inconclusive = between -30% and -50%; inactive = -30% or higher; note: value at the top dose of about 77 µM
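Compounds were pin-transferred onto PI5P4Kalpha and substrate in HEPES pH 7.4 buffer with EGTA, CHAPS and 5% DMSO. ATP (5 microM final) started the reaction, which ran 60 minutes at room temperature before ADP-Glo detection.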
BAZ2B block: qHTS Assay for Inhibitors of BAZ2B; Bromodomain adjacent to zinc finger domain protein 2B (Homo sapiens), Q9UIF8; AlphaScreen BAZ2B-H3K14Ac peptide displacement; Potency, µM (doses to about 114 µM), hits mostly inhibitors; hit rate 4.4% among 360,000; AID 504333, 2011; note: nearly all actives have a fitted effect of over 60% in size
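Complex of BAZ2B and biotin-H3K14Ac (50 nM apiece) forms over 30 min at RT, then faces library compounds up to 110 uM for another 30 min; AlphaScreen beads added, 20 min dark incubation, luminescence read.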
HP1b binding inh: HTS for Inhibitors of HP1-beta Chromodomain Interactions with Methylated Histone Tails; Chromobox protein homolog 1 (Homo sapiens), P83916; AlphaScreen HP1-beta / biotin-H3K9me3 peptide binding; Potency, µM (top dose mostly 114 µM), usual class: inhibitors; hit rate 0.56% among 390,000; AID 540317, 2011; note: nearly all actives have a fitted effect of over 70% in size
Target sequence (P83916 whole entry, looked up): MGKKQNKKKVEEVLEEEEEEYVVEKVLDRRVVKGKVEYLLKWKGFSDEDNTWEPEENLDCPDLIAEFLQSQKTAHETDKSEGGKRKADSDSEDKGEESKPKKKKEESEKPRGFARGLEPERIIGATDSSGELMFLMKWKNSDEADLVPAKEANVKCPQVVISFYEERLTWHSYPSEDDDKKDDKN
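Compound inhibition of the preformed complex between 50 nM HP1-beta and 50 nM biotinylated H3K9me3 peptide was read by AlphaScreen. Buffer was PBS pH 7.4 with 0.01% Tween-20. Incubations ran 30 min at room temperature, with 10 ug/mL donor/acceptor beads.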
G9a inh-1: qHTS Assay for Inhibitors of Histone Lysine Methyltransferase G9a | G9a H3K9 monomethylation, AlphaScreen, 2 h | hit rate 8.8% among 350,000 | Potency, µM (top dose mostly 102 µM), hits mostly inhibitors; note: nearly all actives have a fitted effect of over 75% in size
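G9a (20 nM) was preincubated 15 min with compound, then reacted 2 h at room temperature with 500 nM biotin-H3K9 peptide and 20 µM SAM. Monomethyl-H3K9 detected by AlphaScreen using anti-H3K9me1 antibody.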
PLK1 PBD block: qHTS for Inhibitors of PLK1-PDB (polo-like kinase 1 - polo-box domain): Primary Screen; Serine/threonine-protein kinase PLK1 (Homo sapiens), P53350; Plk1 PBD binding of FITC phosphopeptide, fluorescence polarization; hit rate 2.8% among 360,000; AID 720504, 2013; Potency, µM, hits mostly inhibitors; note: series mostly up to about 57 µM; nearly all actives have a fitted effect of over 65% in size
JMJD2E inh-1: Inhibitors of Human Jumonji Domain Containing 2E (JMJD2E): 8HQs - Round 1; JMJD2E demethylase, FDH-coupled NADH fluorescence; shares compounds with BAZ2B block; Potency, µM (highest dose often 57 µM), hits mostly inhibitors; hit rate 89% among 130
Target sequence (B2RXH2 1-337 limits assumed): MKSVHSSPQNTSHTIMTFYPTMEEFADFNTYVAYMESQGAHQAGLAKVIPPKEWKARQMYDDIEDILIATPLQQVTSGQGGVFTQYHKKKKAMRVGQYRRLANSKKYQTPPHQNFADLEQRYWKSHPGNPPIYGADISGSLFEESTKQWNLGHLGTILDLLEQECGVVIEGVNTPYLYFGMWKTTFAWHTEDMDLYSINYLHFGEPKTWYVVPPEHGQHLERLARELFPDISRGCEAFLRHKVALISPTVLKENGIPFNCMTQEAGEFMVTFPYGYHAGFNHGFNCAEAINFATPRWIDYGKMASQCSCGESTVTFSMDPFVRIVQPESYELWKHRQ
ME-1 growth: qHTS Assay for Compounds Blocking the Interaction Between CBF-beta and RUNX1 for the Treatment of Acute Myeloid Leukemia: ME-1 cellular proliferation | shares compounds with BAZ2B block | ME-1 cell proliferation, ATP luminescence, 48 h | Potency, µM (doses to about 56.1 µM), usual class: inhibitors | hit rate 20% among 140
JMJD2E inh-2: Confirmation qHTS Assay for Inhibitors of Human Jumonji Domain Containing 2E (JMJD2E); Recombinant JMJD2E, FDH-coupled NADH fluorescence (FDH is formaldehyde dehydrogenase); hit rate 93% among 140; Potency, µM (doses to about 56.8 µM), usual class: inhibitors; shares compounds with JMJD2A Tudor
FDH inh: Counterscreen for JMJD2E Inhibitors: qHTS Assay for Inhibitors of Formaldehyde Dehydrogenase (FDH); shares compounds with JMJD2A Tudor; FDH enzyme assay, NADH fluorescence kinetic; Potency, µM (top dose mostly 56.7 µM), actives largely listed as inhibitors; hit rate 10% among 140; AID 2680, 2010
JMJD2E MS inh: MALDI-TOF-MS Assay for Inhibitors of Human Jumonji Domain Containing 2E (JMJD2E). shares compounds with JMJD2A Tudor. recombinant JMJD2E demethylation, MALDI-TOF-MS. Potency, µM, most hits filed as inhibitors. hit rate 90% among 45;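 active = compounds whose IC50 for blocking JMJD2E demethylation is below 100 µM; inconclusive = dose dependent effect but IC50 above 100 µM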
G9a inh-2: qHTS Assay for Inhibitors of Histone Lysine Methyltransferase G9a: Hit Confirmation; shares compounds with JMJD2A Tudor; G9a H3K9 monomethylation, AlphaScreen, 2 h; Potency, µM, actives largely listed as inhibitors; hit rate 89% among 370; AID 588344, 2011; note: nearly all actives have a fitted effect of over 65% in size
TbPYK inh: qHTS of Trypanosoma Brucei Inhibitors: Confirmatory Assay for Cherry-picked Compounds. shares compounds with PLK1 PBD block. recombinant TbPYK, Kinase-Glo ATP luminescence. Potency, µM (series often up to 76.9 µM), usual class: inhibitors. hit rate 67% among 890. AID 720569, 2013; note: nearly all actives have a fitted effect of over 70% in size
TbPYK orthogonal: qHTS of Trypanosoma Brucei Inhibitors: Orthogonal Assay for Cherry-picked Compounds. shares compounds with PLK1 PBD block. recombinant TbPYK, ADP-Glo luminescence, 60 min. Potency, µM (top dose mostly 76.9 µM), most hits filed as inhibitors. hit rate 62% among 890. AID 720584, 2013; note: nearly all actives have a fitted effect of over 75% in size
A number is an active result; . = inactive; ? = inconclusive; / = no result shown; [ ] = another dose, or the depositor's remark. Unless noted, calls come from the whole dose curve; as a rule, active = well fitted curve in the direction sought with a large enough effect; inconclusive = small, poorly fitted or top-dose-only effect, or another doubt; inactive = no such curve, though single readings can be large; an effect the other way counts as inactive or inconclusive.

SMILES	JMJD2A Tudor	PI5P4Ka inh	BAZ2B block	HP1b binding inh	G9a inh-1	PLK1 PBD block	others
CC1=NN(c2ccccc2)C(=O)/C1=C/C=C/c1ccc(N(C)C)cc1	2.5µM	.	2µM	2.5µM	2µM	.	ME-1 growth=?;TbPYK inh=25µM;TbPYK orthogonal=.
COc1ccc(CN2CCN(Cc3ccon3)CC2CCO)c(C)c1C (configuration not stated)	.	.	.	.	.	.
O=c1cc(-c2ccccc2Cl)oc2c([N+](=O)[O-])ccc(O)c12	/	/	/	/	.	/
CCN(CC)c1ccc(NC(=O)COC(=O)c2cccs2)cc1	?	/	45µM	.	1.3µM	.	G9a inh-2=2.2
CCc1nnc(NC(=O)CN2CCOCC2)s1	?	/	.	.	.	.
COc1ccc(NCc2nnc(SCC(=O)c3ccc(OC)cc3)n2C)cc1	56µM	.	.	.	?	.	G9a inh-2=11
COC(=O)c1ccc(OC(C)=O)c2ncccc12	/	/	/	/	/	/	JMJD2E inh-1=13µM;JMJD2E inh-2=14µM;FDH inh=.
Oc1cc(NCCN2CCOCC2)cc2cccnc12	22µM	/	2.8µM	.	?	/	JMJD2E inh-1=?;JMJD2E inh-2=18µM;FDH inh=.;JMJD2E MS inh=26
Cc1ccc(CNC(=O)Nc2cccs2)cc1	.	.	.	.	?	.
Oc1cc(Nc2ccccc2)cc2cccnc12	?	/	?	.	.[12.7 µM]	/	JMJD2E inh-1=?;JMJD2E inh-2=?;FDH inh=.
CCN(c1ccccc1)S(=O)(=O)c1cccc(C(=O)Nc2ccc(C)cn2)c1	.	.	.	.	.	.
NC(=O)C1CCN(C(=S)NCc2ccc3c(c2)OCO3)CC1	.	.	.	.	.	.
COc1ccc(C(=O)NCC(=O)OCC(=O)c2c(C)[nH]c3ccccc23)cc1OC	.	.	/	.	/	.
COC(=O)c1c(NC(=O)COc2ccc(Cl)cc2)sc2c1CC(C)(C)NC2(C)C	?	.	?	.	/	.
CC(C)CC(=O)Nc1nnc(S(=O)(=O)N(CC(C)C)c2ccccc2)s1	.	/	?	.	.	/
CCOc1ccc(NC(=O)c2c(NCc3cccnc3)sc3c2CCC(C)C3)cc1 (configuration not stated)	15.8µM	/	?	.	2.24µM	/	G9a inh-2=1.29
Oc1ccc(CCc2ccccc2)c2cccnc12	45µM	/	/	/	/	/	JMJD2E inh-1=7.1µM;JMJD2E inh-2=9.1µM;FDH inh=.;JMJD2E MS inh=90
CCNc1ncc2nc(-c3ccc(Cl)cc3)c(=O)n(-c3ccc(OC)cc3)c2n1	/	/	/	/	.[0.501 µM]	/
COc1ccc(CNC(=O)CN2C(=O)c3cccnc3Oc3ccc(C)cc32)cc1	.	/	.	.	.	/
COC(=O)c1ccccc1NC(=O)CSc1nc2sc3c(c2c(=O)[nH]1)CCCC3	56.2µM	/	?	?	?	/	G9a inh-2=4.08
c1ccc(Oc2cccc(OCCn3cncn3)c2)cc1	25.1µM	.	39.8µM	.	1.78µM	.	G9a inh-2=28.3
Nc1nc(SCc2ccc(Cl)cc2)ns1	.	.	.	.	.	.
Oc1cccc2cc(N3CCCC3)cnc12	/	/	/	/	/	/	JMJD2E inh-1=18µM;JMJD2E inh-2=18µM;FDH inh=.
CC1C(=O)N(Cc2cn(CCC3OCCCO3)nn2)CCS(=O)(=O)N1Cc1ccc(-c2ccncc2)cc1 (configuration not stated)	/	.	/	/	/	.
Oc1cccc2cc(Nc3ccccc3)cnc12	/	/	/	/	/	/	JMJD2E inh-1=10µM;JMJD2E inh-2=10µM;FDH inh=.
SMILES	JMJD2A Tudor	PI5P4Ka inh	BAZ2B block	HP1b binding inh	G9a inh-1	PLK1 PBD block	others
Cc1cc2nn(-c3ccccc3)nc2cc1NC(=O)COc1ccc(Cl)cc1	.	/	.	.	.	/
COc1ccc(CNC(=O)CCc2c[nH]c3ccccc23)cc1	.	.	.	.	.	.
CCC(=O)N1CCc2cc(Br)cc(S(=O)(=O)CCC(=O)NCc3ccc(F)cc3)c21	.	/	.	.	.	/
Cc1cn2c(=O)cc(COc3cccc(NC(=O)c4ccc(C(C)(C)C)cc4)c3)nc2s1	.	/	.	.	0.794µM	/	G9a inh-2=?
Cc1onc(-c2ccccc2)c1C(=O)Nc1nnc(COc2ccc(Cl)cc2)s1	?	?	.	?	?	1.34µM	G9a inh-2=0.796
Oc1ccc(COc2ccccc2Cl)c2cccnc12	79µM	/	/	/	/	/	JMJD2E inh-1=13µM;JMJD2E inh-2=13µM;FDH inh=.
CCCn1cnc2cc(NCc3ccc(OC)cc3OC)ccc21	?	/	40µM	.	2.8µM	/	G9a inh-2=5.8
CCCCNC(=O)CSc1nc2nc(C)c(Cc3ccccc3C)c(C)n2n1	.	/	.	.	.	/
Cc1noc(C)c1C(=O)OCC(=O)Nc1ccc(S(N)(=O)=O)cc1	.	.	.	.	.[12.7 µM]	.
Oc1cccc2cc(-c3ccccc3)cnc12	/	/	/	/	/	/	JMJD2E inh-1=16µM;JMJD2E inh-2=16µM;FDH inh=.
